Measurements reported in PubChem BioAssay AID449762 (Southern Research Specialized Biocontainment Screening …, 2010).
In all, about 330,000 compounds went through this assay and about 1,900 (0.58%) were called active. Another 4% or so got no clear call; they are omitted. Only a sample is shown. Entries with a potency or affinity are not part of this list. A number with no mark means an inactive call. Rule as the data show it: inconclusive = inhibition above about 70% without an active follow-up result; inactive = below that.

Test: M. tuberculosis growth inhibition, HTS (AID 449762);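 also: bacterial growth assessed after seven days of incubation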
Settings: M. tuberculosis H37Rv growth inhibition, 7H9 media; at 25 µM; stronger effect = higher value

Structure (SMILES)	inhibition
CCOc1ccc(C(=O)/C=C/c2ccccc2C(F)(F)F)cc1	9.8%
CC(C)(C)c1ccc(C(=O)C=[N+]=[N-])cc1	-1.15%
COc1ccc(CC(=O)NNC(=O)CCc2ccccc2)cc1OC	0.55%
O=C(NCC(O)c1ccccc1)c1ccccc1 (stereo not drawn)	-1.58%
Cc1ccc(C)c(Cc2c(C)nc3c(C(=O)NCc4ccc5c(c4)OCO5)cnn3c2C)c1	65.9%
CN1C(=O)/C(=C/c2ccc(OCc3cccc(F)c3)cc2)NC1=S	14.5%
CCCNC(=S)Nc1ccccc1	0.1%
CCCNC(=S)Nc1ccc(Oc2ccccc2)cc1	-11%
COc1ccc(NC(=S)Nc2ccccn2)cc1	-2.6%
Cc1cccc(NC(=S)Nc2ccccn2)c1	-7.66%
N#Cc1cc2c(nc1SCc1cccnc1)CCCCC2	7.53%
CC1CCN(S(=O)(=O)c2ccc(S(=O)(=O)N3CCC4(CC3)OCCO4)cc2)CC1	0.35%
Cc1cc(NC(=O)/C=C/C(=O)N(CC(=O)NC2CCCC2)c2cccc3ccccc23)no1	-2.08%
COc1ccc(CCNCC2C(Oc3ccc(Cl)cc3)C(=O)N2c2ccccc2C)cc1OC (stereo not drawn)	11.7%
COC(=O)c1ccc2c(=O)[nH]c(COC(=O)CCC(=O)c3ccc(Cl)cc3)nc2c1	0.04%
Cc1cc(=O)c2ccc3ccccc3c2[nH]1	10.2%
CCCc1c(C)nc2ccc(OC)cc2c1SCCC(=O)O	-2.63%
COc1ccc(C(=O)Nc2cc3c(cc2Cl)OCCCO3)cc1	5.96%
COc1cccc(NC(=O)CSc2nc3n[nH]c(C)c3c(=N)n2-c2cccc(OC)c2)c1	-0.47%
CCc1ccccc1NC(=O)CSc1nc2n[nH]c(C)c2c(=N)n1-c1cccc(OC)c1	7.97%

Structure (SMILES)	inhibition
O=C(CSc1ccc(Br)cc1)N1CCN(C(=O)c2ccco2)CC1	2.56%
COc1ccc(C(=O)C2CCCN(Cc3cn[nH]c3-c3ccccc3)C2)cc1OC (stereo not drawn)	2.2%
O=C(c1ccc2c(c1)OCO2)C1CCCN(Cc2cn[nH]c2-c2ccccc2)C1 (stereo not drawn)	4.84%
CC1Cc2cccc3c(O)c(C(=O)c4nn[nH]n4)c(=O)n1c23 (stereo not drawn)	14.9%
N#Cc1nc(COc2ccccc2)oc1N1CCCC1	-0.06%
CC(C)NC(=O)c1onc(CSc2ccc(F)c(F)c2)c1C(=O)NC(C)C	8.4%
CC(C)NC(=O)c1onc(CSc2cccc(F)c2)c1C(=O)O	33.3%
COc1ccc(C)cc1N(C(=O)c1snc(C(N)=O)c1N)C(C(=O)NC1CCCC1)c1ccc(F)cc1 (stereo not drawn)	41.8%
CCOC(=O)c1sc(NC(=S)NC(=O)c2cccc(Cl)c2)c(C(=O)OCC)c1C	3.64%
C#C[C@]1(O)CC[C@H]2[C@@H]3CCc4cc(OC)ccc4[C@H]3CC[C@@]21C	-0.52%
C#C[C@]1(O)CC[C@H]2[C@@H]3CCc4cc(O)ccc4[C@H]3CC[C@@]21C	2.29%
Cc1cc(C)nc(Sc2nc(Nc3ccccc3)nc(Sc3nc(C)cc(C)n3)n2)n1	-5.43%
Cc1csc(SCCN2C(=O)c3ccccc3C2=O)n1	1.44%
O=[N+]([O-])c1ccc2nc(-c3ccccc3)oc2c1	-0.96%
O=[N+]([O-])c1ccc2c(c1)oc1ccccc12	-7.51%
Cn1c(=O)c2c(nc(CN3CCN(c4ccc(F)cc4)CC3)n2Cc2ccccc2F)n(C)c1=O	-1.15%
Cc1cc(C(=O)OCC(=O)Nc2cccnc2Cl)c2ccccc2n1	3.92%
COc1ccc(CCNc2ccc(C(CC(N)=O)NC(=O)c3cc(OC)ccc3OC)cc2[N+](=O)[O-])cc1 (stereo not drawn)	-2.34%
COc1ccc(OC)c(C(=O)NC(CC(N)=O)c2ccc(NCC3CC3)c([N+](=O)[O-])c2)c1 (stereo not drawn)	8.73%
Cc1cc(-n2c(C)cc(C(=O)COc3ccc(F)c(F)c3)c2C)no1	12.9%

Structure (SMILES)	inhibition
Cc1cc(C(=O)COc2ccc3ccc(=O)oc3c2)c(C)n1C	-2.83%
Cc1ccc(Cl)cc1N1CCN(Cc2cc3c(cc2O)CCC3)CC1	-2.77%
COc1cccc(CN(C)C(=O)c2cc(S(=O)(=O)NCc3ccccc3)ccc2C)c1OC	-0.57%
COc1ccc(-c2nc(C#N)c(NCc3cccnc3)o2)cc1OC	-2.1%
Cc1ccc(-n2cc(CNCCN3CCOC3=O)c(-c3ccc(F)cc3)n2)cc1	6%
COc1ccc(-c2nn(-c3ccccc3F)cc2CNCCn2nc(C)cc2C)cc1	63.9%
O=C(CS(=O)(=O)c1ccccc1)Nc1ccc(Cl)cn1	-23.7%
O=C(CCNC(=O)N1CC(=O)Nc2ccccc21)Nc1ccc(F)c(Cl)c1	1.86%
Nc1nc(SCc2c(F)cccc2Cl)[nH]c(=O)c1-c1ccccc1	3.32%
CCOC(=O)N1CCN(C(=O)CCS(=O)(=O)c2ccc3c(c2)CC(C)N3C(=O)CC)CC1 (stereo not drawn)	7.71%
CCC(=O)N1c2ccc(S(=O)(=O)CCC(=O)N3CCN(c4ccccc4F)CC3)cc2CC1C (stereo not drawn)	-7.68%
CCCCn1c(N)c(N(CC(C)C)C(=O)CCCc2nc3ccccc3s2)c(=O)[nH]c1=O	-2.46%
Cc1cc(C)n(S(=O)(=O)c2ccc3oc(=O)ccc3c2)n1	2.71%
CCCCC(=O)NC(Nc1sc2c(c1C(N)=O)CCCC2)(C(=O)OCC)C(F)(F)F (stereo not drawn)	5.17%
Cc1ccc(-n2nnnc2SCC(=O)c2c(N)n(C3CC3)c(=O)[nH]c2=O)c(C)c1	-6.46%
COc1ccc(C(=O)C2CCCN(C3CSCCSC3)C2)cc1OC (stereo not drawn)	-3.92%
COc1ccc(C(=O)C2CCCN(C3CSCCSC3)C2)c(OC)c1 (stereo not drawn)	5.9%
CCOC(=O)c1c(C)nc2sc(C(N)=O)c(N)c2c1-c1ccc(OC)cc1	-6.87%
